Residue numbers refer to the chain shown, from its start.

In article PMC8222333, “AsCas12a ultra nuclease facilitates the rapid generation of therapeutic cell medicines” one finds binding signal data, which are given here for 15 molecules.

B1: GAGA (dsDNA)
DNA 1: GCTATCTAGTGCTCAGTACGCACTGGAGAAGGAAACTTCTGGCAGGACCAGGTCATGAGATCGGAAGAGCACACGTCTGAACTCCAGTCA
DNA 2: TGACTGGAGTTCAGACGTGTGCTCTTCCGATCTCATGACCTGGTCCTGCCAGAAGTTTCCTTCTCCAGTGCGTACTGAGCACTAGATAGC
RNA: AAUUUCUACUCUUGUAGAUAGGAAACUUCUGGCAGGACC
B2: GCGA (dsDNA)
DNA 1: B1 DNA 1 with A27C
DNA 2: B1 DNA 2 with T64G
RNA: B1 RNA
B3: GGGA (dsDNA)
DNA 1: B1 DNA 1 with A27G
DNA 2: B1 DNA 2 with T64C
RNA: B1 RNA
B4: GGTA (dsDNA)
DNA 1: B1 DNA 1 with A27G, G28T
DNA 2: B1 DNA 2 with C63A, T64C
RNA: B1 RNA
B5: GCTT (dsDNA)
DNA 1: B1 DNA 1 with A27C, G28T, A29T
DNA 2: B1 DNA 2 with T62A, C63A, T64G
RNA: B1 RNA
B6: GTCT (dsDNA)
DNA 1: B1 DNA 1 with A27T, G28C, A29T
DNA 2: B1 DNA 2 with T62A, C63G, T64A
RNA: B1 RNA
B7: GTGA (dsDNA)
DNA 1: B1 DNA 1 with A27T
DNA 2: B1 DNA 2 with T64A
RNA: B1 RNA
B8: GATT (dsDNA)
DNA 1: B1 DNA 1 with G28T, A29T
DNA 2: B1 DNA 2 with T62A, C63A
RNA: B1 RNA
B9: GGTT (dsDNA)
DNA 1: B1 DNA 1 with A27G, G28T, A29T
DNA 2: B1 DNA 2 with T62A, C63A, T64C
RNA: B1 RNA
B10: GATA (dsDNA)
DNA 1: B1 DNA 1 with G28T
DNA 2: B1 DNA 2 with C63A
RNA: B1 RNA
B11: GCTG (dsDNA)
DNA 1: B1 DNA 1 with A27C, G28T, A29G
DNA 2: B1 DNA 2 with T62C, C63A, T64G
RNA: B1 RNA
B12: GGTC (dsDNA)
DNA 1: B1 DNA 1 with A27G, G28T, A29C
DNA 2: B1 DNA 2 with T62G, C63A, T64C
RNA: B1 RNA
B13: GCTC (dsDNA)
DNA 1: B1 DNA 1 with A27C, G28T, A29C
DNA 2: B1 DNA 2 with T62G, C63A, T64G
RNA: B1 RNA
B14: GCTA (dsDNA)
DNA 1: B1 DNA 1 with A27C, G28T
DNA 2: B1 DNA 2 with C63A, T64G
RNA: B1 RNA
B15: GATG (dsDNA)
DNA 1: B1 DNA 1 with G28T, A29G
DNA 2: B1 DNA 2 with T62C, C63A
RNA: B1 RNA

The first assay deals with dAsCas12a Ultra (Acidaminococcus sp., UniProt U2UMQ6 1-1307, M537R;F870L;D908A;E993A;D1235A). Briefly: Spec-seq (native PAGE EMSA with sequencing of bound and unbound); 25 mM Tris-HCl pH 7.4, 150 mM KCl, 5 mM MgCl2, 10% glycerol, 1 mM DTT, 40 ng/uL salmon sperm DNA; 400 nM Cas12a, 480 nM crRNA, 50 nM library, 37 C 1 h; native PAGE at room temperature; high values mean tight binding. The note with it: protein: recombinant. A general note: In EMSA bound probe runs differently from free probe, usually more slowly.
For the molecule B1, the binding signal was -8.96 lnKA.

Turning to B2, the binding signal is -8.91 lnKA.

As to B3, the binding signal was -8.93 lnKA.

As for B4, the binding signal is -7.78 lnKA.

On to B5, for which the binding signal was -8.74 lnKA.

As for B6, the binding signal was -8.79 lnKA.

On to B7, for which the binding signal was -7.93 lnKA.

On to B8, for which the binding signal was -8.92 lnKA.

Turning to B9, the binding signal is -8.59 lnKA.

Consider B10, for which the binding signal was -8.53 lnKA.

As to B11, the binding signal was -7.49 lnKA.

Consider B12, for which the binding signal is -8.4 lnKA.

As to B13, the binding signal was -6.65 lnKA.

As to B14, the binding signal is -6.83 lnKA.

In the case of B15, the binding signal was -8.85 lnKA.

The target in another assay is dAsCas12a S542R (Acidaminococcus sp., UniProt U2UMQ6 1-1307, S542R;D908A;E993A;D1235A). Described as above. The note with it: protein: recombinant.
Turning to B1, the binding signal is -8.5 lnKA.

B2: the binding signal is -8.63 lnKA.

Turning to B3, the binding signal was -8.02 lnKA.

Regarding B4, the binding signal is -7.66 lnKA.

As to B5, the binding signal is -8.31 lnKA.

On to B6, for which the binding signal was -7.55 lnKA.

Take B7: the binding signal is -7.67 lnKA.

B8: the binding signal was -8.17 lnKA.

As for B9, the binding signal was -8.19 lnKA.

On to B10, for which the binding signal was -8.17 lnKA.

With B11, the binding signal was -7.86 lnKA.

Take B12: the binding signal was -8.74 lnKA.

Take B13: the binding signal is -7.23 lnKA.

Consider B14, for which the binding signal is -7.23 lnKA.

For B15, the binding signal was -8.25 lnKA.

The target in another assay is d-enCas12a (Acidaminococcus sp., UniProt U2UMQ6 1-1307, E174R;S542R;K548R;D908A;E993A;D1235A). Described as above. The settings on record: protein: recombinant.
On to B1, for which the binding signal was -5.82 lnKA.

With B2, the binding signal was -5.81 lnKA.

B3: the binding signal was -5.68 lnKA.

For B4, the binding signal is -3.21 lnKA.

With B5, the binding signal was -5.83 lnKA.

As to B6, the binding signal is -4.02 lnKA.

As to B7, the binding signal is -5.45 lnKA.

Consider B8, for which the binding signal is -5.56 lnKA.

Regarding B9, the binding signal was -5.45 lnKA.

Turning to B10, the binding signal was -3.28 lnKA.

Turning to B11, the binding signal was -5.74 lnKA.

With B12, the binding signal was -3.44 lnKA.

Take B13: the binding signal is -4.98 lnKA.

Regarding B14, the binding signal is -4.92 lnKA.

Turning to B15, the binding signal was -4.89 lnKA.

The target in a further assay is d-enCas12a-Ultra (Acidaminococcus sp., UniProt U2UMQ6 1-1307, E174R;S542R;K548R;M537R;F870L;D908A;E993A;D1235A). The description is as above. The settings on record: protein: recombinant.
For the molecule B1, the binding signal is -3.42 lnKA.

For the molecule B2, the binding signal is -3.46 lnKA.

With B3, the binding signal was -3.47 lnKA.

As for B4, the binding signal was -0.816 lnKA.

Consider B5, for which the binding signal is -3.16 lnKA.

For the molecule B6, the binding signal is -0.927 lnKA.

As to B7, the binding signal was -3.14 lnKA.

For B8, the binding signal was -3.21 lnKA.

As to B9, the binding signal was -2.7 lnKA.

Regarding B10, the binding signal was -1.2 lnKA.

On to B11, for which the binding signal was -2.73 lnKA.

In the case of B12, the binding signal was -0.971 lnKA.

For B13, the binding signal is -1.57 lnKA.

Turning to B14, the binding signal was -1.62 lnKA.

With B15, the binding signal was -2.56 lnKA.

The target of the next assay is dAsCas12a E174R (Acidaminococcus sp., UniProt U2UMQ6 1-1307, E174R;D908A;E993A;D1235A). Described as above. The settings on record: protein: recombinant.
For B4, the binding signal is -8.41 lnKA.

As for B5, the binding signal is -8.39 lnKA.

With B6, the binding signal was -8.88 lnKA.

For the molecule B7, the binding signal was -8.87 lnKA.

As to B8, the binding signal is -8.74 lnKA.

For B9, the binding signal was -8.64 lnKA.

In the case of B10, the binding signal was -6.9 lnKA.

As for B11, the binding signal is -7.49 lnKA.

On to B12, for which the binding signal was -8.96 lnKA.

Consider B13, for which the binding signal is -6.48 lnKA.

For B14, the binding signal is -5.69 lnKA.

In the case of B15, the binding signal was -8.75 lnKA.
